# In PubChem BioAssay (NCI):
# Compounds without any hit were thinned out: in the full panel of roughly 83,000, 20% have a hit.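 A percent growth of 40 corresponds to 60% growth inhibition; 0 means no net growth; -100 means all cells died. Active threshold: below 10.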 A number with no mark means an inactive call. Activity calls are given as the source filed them.
# Columns and labels:
# Assay in all cases: NCI-60 one-dose screen, 48 h (100 = growth as untreated, 0 = no growth, -100 = all killed)
# Conditions in all cases: 10 µM unless noted
# [1] = test system: SR leukemia
# [2] = test system: RPMI-8226 leukemia
# [3] = test system: OVCAR-8 ovarian
# [4] = test system: OVCAR-5 ovarian
# [5] = test system: OVCAR-4 ovarian
# [6] = test system: SK-OV-3 ovarian
# [7] = test system: IGROV1 ovarian
# [8] = test system: OVCAR-3 ovarian
# [9] = test system: HS 578T breast
# [10] = test system: NCI/ADR-RES ovarian
# [11] = test system: T-47D breast
# [12] = test system: BT-549 breast
# [13] = test system: MDA-MB-435 melanoma
# [14] = test system: SW-620 colon
# [15] = test system: MCF7 breast
# [16] = test system: HCT-116 colon
# [17] = test system: HCC-2998 colon
# [18] = test system: KM12 colon
# [19] = test system: MDA-MB-468 breast
Structure (SMILES),growth [1],growth [2],growth [3],growth [4],growth [5],growth [6],growth [7],growth [8],growth [9],growth [10],growth [11],growth [12],growth [13],growth [14],growth [15],growth [16],growth [17],growth [18],growth [19]
COc1ccc2[nH]c(O)c(N=NC(=O)c3ccc4nc(-c5ccc(Cl)cc5)[nH]c4c3)c2c1,34.2%,103%,48.4%,72.1%,48.9%,90.8%,78.1%,71.8%,37.7%,116%,13.5%,34.5%,81.2%,82.6%,24.5%,51.4%,64.6%,78.6%,–
CC1=C(C(=O)OCc2ccccc2)C(c2ccc(N(C)C)cc2)n2c(nc3ccccc32)N1 (stereo not drawn),46%,81.4%,95.6%,102%,81.4%,95.4%,84%,92.6%,61.7%,73.2%,84.6%,82.8%,29.4%,103%,65.2%,87.7%,90.8%,73.4%,–
COc1ccc(N=Nc2c(N)nn3c(N)c(C#N)c(-c4ccccc4)nc23)cc1,73.8%,13.8%,8.3% (active),72.8%,-13.4% (active),13.1%,20.8%,-6.99% (active),-0.615% (active),6.35% (active),16.4%,-16.7% (active),62.5%,66.2%,14.5%,20.2%,65.2%,45%,–
CC1CCc2c(sc3nc(SCC(=O)c4cccc([N+](=O)[O-])c4)n(-c4ccccc4)c(=O)c23)C1 (stereo not drawn),49%,84.1%,38.6%,94.2%,98%,98.8%,74.8%,111%,94.7%,65%,86.8%,94.5%,90.8%,71.1%,86.5%,25%,105%,93.5%,–
O=C1/C(=C/C=C/c2ccco2)SC(=S)N1CC(=S)C1C=CS(=O)(=O)C1 (stereo not drawn),39%,63.9%,97.1%,100%,96.1%,105%,92.7%,65.9%,109%,95.8%,80.2%,88.1%,96.7%,76.9%,27.9%,83.4%,103%,89.4%,–
Cn1cc(-c2cc(N)n3nc(-c4c[nH]c5ccc(Cl)cc45)cc3n2)c2cccnc21,-26.2% (active),-17.8% (active),-76.2% (active),-82.5% (active),-42% (active),-73.5% (active),-77.7% (active),-71.3% (active),-26.2% (active),-73.8% (active),-65.9% (active),-77.1% (active),-84.2% (active),-72.8% (active),-81.2% (active),-90.7% (active),-98.5% (active),-70.2% (active),-93.7% (active)
COc1ccc(/C=C/c2nc3ccccc3c(=O)n2CC(=O)Nc2ccccc2)cc1,54.7%,81.8%,43.6%,60.6%,0.985% (active),44.9%,49.9%,49.3%,9.93% (active),36.8%,-20.4% (active),98.5%,85.2%,61.6%,54.9%,21%,80.2%,66.9%,–
COc1c(B(O)O)cc(F)cc1-c1nc2c(F)cc3[nH]ncc3c2c2c1CCCC2,33%,-5.25% (active),10.2%,15.9%,39.4%,25.1%,14.6%,18.6%,11.4%,17.4%,33.7%,-62.2% (active),31%,0.792% (active),-2.86% (active),4.76% (active),20.1%,7.55% (active),–
COc1ccc(NC(=O)Nc2nc3ccc([N+](=O)[O-])cc3s2)cc1,5.15% (active),-2.91% (active),17.1%,60.4%,15.2%,58.6%,26.4%,18%,5.84% (active),-1.49% (active),4.2% (active),17.9%,23%,15%,0.377% (active),10.3%,19.2%,3.81% (active),–
c1n[nH]cc1-c1nc2ccc3cn[nH]c3c2c2c1CCCC2,74.5%,85.3%,89.2%,89.9%,96.1%,96.8%,66.5%,109%,53%,88.7%,74.7%,97.1%,94.8%,109%,78.7%,89.5%,104%,96.4%,–
Nc1nnc(-c2cncc(Br)c2)c(-c2c[nH]c3ccc(Br)cc23)n1,54.3%,38.4%,60%,83%,42.9%,98.7%,52.3%,69.9%,55.3%,23.9%,26.1%,47.4%,-14.4% (active),28.1%,50.4%,22.9%,74.7%,41.4%,–
CCOC(=O)c1ccc(NC(=S)NC(=O)c2cccc(NC(=O)c3ccc(C)cc3)c2)cc1,54.5%,62.4%,28.9%,77.3%,27.8%,73.5%,73.6%,61.4%,53.4%,65.9%,67.9%,63.3%,86.1%,68.2%,64.2%,49.1%,98.4%,97.5%,–
O=C(CSc1nc2sc3c(c2c(=O)n1-c1ccc(Cl)cc1)CCCC3)NNC(=O)c1ccc(F)cc1,46.3%,83.2%,35.4%,73.8%,83.9%,90.5%,63.3%,119%,79.9%,77.6%,74%,67.3%,98.2%,91%,61.9%,78.3%,113%,101%,–
CC(C)C[C@H](NC(=O)[C@@H]1CCCCCCCCCCC(=O)N[C@@H](CC(=O)N2CCC[C@@H]2C2CCCC2)C(=O)N1)B(O)O,-14.3% (active),22%,-17.4% (active),-36.8% (active),-13% (active),-7.33% (active),-58.2% (active),-46.5% (active),3.6% (active),1.84% (active),-20% (active),-79.2% (active),-57.3% (active),4.22% (active),-28.2% (active),-80% (active),-100% (active),-35.7% (active),-70.6% (active)
COc1ccc(-n2c(NC(=O)N3CCN(C)CC3)c(C#N)c3ccccc32)cc1,31.5%,41.6%,66.8%,55.1%,43.3%,55%,34.2%,42.6%,27.3%,59.5%,55.2%,57.7%,71.7%,69.2%,35.5%,48%,89%,34.1%,38.3%
